Reference: PubChem BioAssay (NCI)
Several values for one entry are separate records, joined by “and”; a condition that tells them apart may be missing. Equal entries are not always repeated. Compounds without any hit were thinned out: in the full panel of roughly 79,000, 15% have a hit. Activity calls are given as the source filed them. Cut-off read from the data, not from the text of the source: active = growth inhibition above about 70%; inactive = the rest.

Assays:
[1] = NCI Yeast Anticancer Drug Screen. Data for the wt2 strain (AID 169);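 note: 0% = growth of vehicle-treated yeast cultures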; settings: S. cerevisiae wt2 strain growth inhibition, hits give high values
Procedure, shortened: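 Inhibition of yeast growth was determined after compound treatment, normalised to controls receiving only vehicle.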

[2] = NCI Yeast Anticancer Drug Screen. Data for the mlh1 strain (AID 171);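 note: 0% = growth of vehicle-treated control cultures of the same strain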; settings: S. cerevisiae mlh1 strain growth inhibition, hits give high values
Procedure, shortened: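 Vehicle-normalised growth inhibition of a repair- or checkpoint-altered yeast strain following compound treatment.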

[3] = NCI Yeast Anticancer Drug Screen. Data for the sgs1 strain (AID 173);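 note: 0% = growth of vehicle-only control cultures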; settings: S. cerevisiae sgs1 mutant, hits give high values
Procedure, shortened: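 Screen format: yeast with repair or checkpoint alterations, compound exposure, growth read relative to vehicle.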

[4] = NCI Yeast Anticancer Drug Screen. Data for the mlh1 rad18 strain (AID 175); settings: S. cerevisiae mlh1 rad18 strain growth inhibition, hits give high values
Procedure, shortened: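 Vehicle-treated cultures served as the reference for growth inhibition in a yeast strain carrying DNA damage repair alterations exposed to each compound.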

[5] = NCI Yeast Anticancer Drug Screen. Data for the rad18 strain (AID 177); settings: S. cerevisiae rad18 mutant growth inhibition, hits give high values
Procedure, shortened: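 Test articles were incubated with altered yeast defective in DNA damage repair. Results are given as inhibition of growth versus vehicle.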

[6] = NCI Yeast Anticancer Drug Screen. Data for the rad52 strain (AID 147);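 note: 0% = growth of vehicle-treated control cultures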; settings: S. cerevisiae rad52 mutant growth inhibition, hits give high values
Procedure, shortened: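 Vehicle-treated cultures served as the reference for growth inhibition of compound-exposed yeast bearing a DNA repair mutation.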

[7] = NCI Yeast Anticancer Drug Screen. Data for the wt1 strain (AID 149);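 note: 0% = growth of vehicle-treated wt1 cultures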; settings: S. cerevisiae wt1 strain (SPY 50644) growth inhibition, hits give high values
Procedure, shortened: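 The wt1 strain was treated with compounds, and growth was compared with vehicle-treated cultures to give inhibition.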

[8] = NCI Yeast Anticancer Drug Screen. Data for the rad50EPP+ strain (AID 151);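 note: 0% = growth of vehicle-treated control cultures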; settings: S. cerevisiae rad50 mutant strain, hits give high values
Procedure, shortened: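 In this screen, rad50EPP+ yeast were exposed to compounds. Growth inhibition was scored against vehicle-treated controls.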

[9] = NCI Yeast Anticancer Drug Screen. Data for the mgt1 strain (AID 153); settings: S. cerevisiae mgt1 mutant growth inhibition, hits give high values
Procedure, shortened: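 mgt1 strain exposed; growth vs vehicle control recorded as inhibition.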

[10] = NCI Yeast Anticancer Drug Screen. Data for the rad50 strain (AID 155);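 note: 0% = growth of vehicle-only cultures of the same strain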; settings: S. cerevisiae rad50 strain growth inhibition, hits give high values
Procedure, shortened: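 Cells are treated with compound, grown, and their growth is then scored against vehicle-only cultures of the same repair-deficient yeast strain.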

[11] = NCI Yeast Anticancer Drug Screen. Data for the mec2-1 strain (AID 157); settings: S. cerevisiae mec2-1 strain, hits give high values
Procedure, shortened: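 Vehicle-treated cultures served as reference for growth inhibition of compound-exposed mec2-1 yeast.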

[12] = NCI Yeast Anticancer Drug Screen. Data for the rad14 strain (AID 159);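 note: 0% = growth of vehicle-treated control cultures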; settings: S. cerevisiae rad14 strain growth inhibition, hits give high values
Procedure, shortened: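 Readout: yeast growth inhibition, referenced to vehicle-only cultures. Strain bears a defined alteration in DNA damage repair.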

[13] = NCI Yeast Anticancer Drug Screen. Data for the sgs1 mgt1 strain (AID 161);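 note: 0% = growth of cultures given vehicle only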; settings: S. cerevisiae sgs1 mgt1 strain, hits give high values
Procedure, shortened: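 Read-out: growth inhibition vs vehicle controls. Cells: mutant yeast strain deficient in DNA damage repair.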

[14] = NCI Yeast Anticancer Drug Screen. Data for the CLN2oe strain (AID 163);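 note: 0% = growth of vehicle-only control cultures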; settings: S. cerevisiae CLN2oe strain, hits give high values
Procedure, shortened: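 Inhibition relative to vehicle-treated yeast is reported. Cells: strain with genetic alteration in cell-cycle control, grown with compound.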

[15] = NCI Yeast Anticancer Drug Screen. Data for the cln2 rad14 strain (AID 165);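 note: 0% = growth equal to vehicle treated cultures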; settings: S. cerevisiae cln2 rad14 strain, hits give high values
Procedure, shortened: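 Each compound was tested on cln2 rad14 yeast. Inhibition of growth was calculated against vehicle-exposed controls.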

[16] = NCI Yeast Anticancer Drug Screen. Data for the bub3 strain (AID 167); settings: S. cerevisiae bub3 mutant strain, hits give high values
Procedure, shortened: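 Part of a panel of yeast mutants defective in DNA damage repair or cell cycle regulation. Each strain is grown with compound, and inhibition is calculated relative to solvent-treated cultures.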

[17] = at 5.0 µM (retest, dose inferred, filed as 0.5)
[18] = at 50.0 µM (retest, dose inferred, filed as 5.0)

Measured: growth inhibition

O=C(O)c1ccc(N2C(=O)C=CC2=O)cc1
inactive: [1]; at 1.2 µM -2% | [1]; at 3.7 µM -1% | [1]; at 11.0 µM 5% | [1]; at 33.0 µM 22% | [1]; at 100.0 µM 68% | [2]; at 1.2 µM -2% | [2]; at 3.7 µM 5% | [2]; at 11.0 µM 10% | [2]; at 33.0 µM 25% | [2]; at 100.0 µM 61% | [3]; at 1.2 µM 0% | [3]; at 3.7 µM 4% | [3]; at 11.0 µM 14% | [3]; at 33.0 µM 31% | [3]; at 100.0 µM 67% | [4]; [17] -6% and 4% | [4]; [18] 41% and 20% | [4]; at 50.0 µM 20.1% and 27.3% | [5]; at 1.2 µM 1% | [5]; at 3.7 µM 3% | [5]; at 11.0 µM 4% | [5]; at 33.0 µM 22%
active: [5]; at 100.0 µM 72%

COc1cc(/C=C2\CCC/C(=C\c3ccc(O)c(OC)c3)C2=O)ccc1O
inactive: [6]; at 1.2 µM -6% | [6]; at 3.7 µM -6% | [6]; at 11.0 µM 9% | [6]; at 33.0 µM 11% | [6]; at 100.0 µM 4% | [7]; at 1.2 µM 1% | [7]; at 3.7 µM 10% | [7]; at 11.0 µM 15% | [7]; at 33.0 µM 12% | [7]; at 100.0 µM 15% | [8]; at 1.2 µM 0% | [8]; at 3.7 µM -2% | [8]; at 11.0 µM 24% | [8]; at 33.0 µM 22% | [8]; at 100.0 µM 15% | [9]; at 1.2 µM 0% | [9]; at 3.7 µM -1% | [9]; at 11.0 µM 1% | [9]; at 33.0 µM 0% | [9]; at 100.0 µM -3% | [10]; at 1.2 µM -30% | [10]; at 3.7 µM -9% | [10]; [17] 13% | [10]; at 11.0 µM -7% | [10]; at 33.0 µM -7% | [10]; [18] 12% | [10]; at 50.0 µM 2.8% and 9.55% | [10]; at 100.0 µM 8% | [11]; at 1.2 µM -1% | [11]; at 3.7 µM 0% | [11]; [17] 4% | [11]; at 11.0 µM 1% | [11]; at 33.0 µM 0% | [11]; [18] 15% | [11]; at 50.0 µM -13.1% and 63.1% | [11]; at 100.0 µM 0% | [12]; at 1.2 µM 5% | [12]; at 3.7 µM -3% | [12]; at 11.0 µM 12% | [12]; at 33.0 µM 4% | [12]; at 100.0 µM 5% | [13]; [17] 8% | [13]; [18] 57% | [13]; at 50.0 µM -12.4% and 59.1% | [14]; at 1.2 µM -7% | [14]; at 3.7 µM -6% | [14]; at 11.0 µM -7% | [14]; at 33.0 µM -5% | [14]; at 100.0 µM -6% | [15]; [17] -4% | [15]; [18] 6% | [15]; at 50.0 µM 1.65% and 9.95% | [16]; at 1.2 µM -5% | [16]; at 3.7 µM -2% | [16]; [17] 1% | [16]; at 11.0 µM -2% | [16]; at 33.0 µM -4% | [16]; [18] 15% | [16]; at 50.0 µM -24.9% and 44% | [16]; at 100.0 µM -12% | [1]; at 1.2 µM 6% | [1]; at 3.7 µM 16% | [1]; at 11.0 µM 22% | [1]; at 33.0 µM 27% | [1]; at 100.0 µM 18% | [2]; at 1.2 µM -8% | [2]; at 3.7 µM -2% | [2]; at 11.0 µM -2% | [2]; at 33.0 µM -1% | [2]; at 100.0 µM -2% | [3]; at 1.2 µM -15% | [3]; at 3.7 µM -10% | [3]; at 11.0 µM 3% | [3]; at 33.0 µM 5% | [3]; at 100.0 µM -6% | [4]; [17] -3% | [4]; [18] 6% | [4]; at 50.0 µM -13.2% and 11.4% | [5]; at 1.2 µM -7% | [5]; at 3.7 µM 5% | [5]; at 11.0 µM 3% | [5]; at 33.0 µM 1% | [5]; at 100.0 µM -7%

O=C(NO)Nc1cc(Cl)cc(Cl)c1
inactive: [6]; at 1.2 µM 7% | [6]; at 3.7 µM 39% | [7]; at 1.2 µM -3% | [7]; at 3.7 µM -3% | [8]; at 1.2 µM -4% | [8]; at 3.7 µM -4% | [8]; at 11.0 µM 19% | [9]; at 1.2 µM -3% | [9]; at 3.7 µM 16% | [10]; at 1.2 µM 7% | [10]; at 3.7 µM 50% | [10]; [17] 24% | [11]; at 1.2 µM -2% | [11]; at 3.7 µM 11% | [11]; [17] 0% | [12]; at 1.2 µM 8% | [12]; at 3.7 µM 20% | [13]; [17] 58% | [14]; at 1.2 µM 7% | [14]; at 3.7 µM 26% | [15]; [17] 21% | [16]; at 1.2 µM -2% | [16]; at 3.7 µM 10% | [16]; [17] -17% | [1]; at 1.2 µM -3% | [1]; at 3.7 µM 6% | [2]; at 1.2 µM 4% | [2]; at 3.7 µM 31% | [3]; at 1.2 µM -2% | [3]; at 3.7 µM 54% | [4]; [17] 64% | [5]; at 1.2 µM 3% | [5]; at 3.7 µM 34%
active: [6]; at 11.0 µM 99% | [6]; at 33.0 µM 99% | [6]; at 100.0 µM 97% | [7]; at 11.0 µM 80% | [7]; at 33.0 µM 99% | [7]; at 100.0 µM 98% | [8]; at 33.0 µM 88% | [8]; at 100.0 µM 86% | [9]; at 11.0 µM 100% | [9]; at 33.0 µM 99% | [9]; at 100.0 µM 98% | [10]; at 11.0 µM 99% | [10]; at 33.0 µM 99% | [10]; [18] 99% | [10]; at 50.0 µM 99.3% | [10]; at 100.0 µM 96% | [11]; at 11.0 µM 99% | [11]; at 33.0 µM 99% | [11]; [18] 99% | [11]; at 50.0 µM 99.2% | [11]; at 100.0 µM 98% | [12]; at 11.0 µM 99% | [12]; at 33.0 µM 98% | [12]; at 100.0 µM 98% | [13]; [18] 99% | [13]; at 50.0 µM 98.8% | [14]; at 11.0 µM 99% | [14]; at 33.0 µM 99% | [14]; at 100.0 µM 98% | [15]; [18] 99% | [15]; at 50.0 µM 99% | [16]; at 11.0 µM 99% | [16]; at 33.0 µM 99% | [16]; [18] 99% | [16]; at 50.0 µM 98.8% | [16]; at 100.0 µM 98% | [1]; at 11.0 µM 98% | [1]; at 33.0 µM 99% | [1]; at 100.0 µM 98% | [2]; at 11.0 µM 99% | [2]; at 33.0 µM 99% | [2]; at 100.0 µM 97% | [3]; at 11.0 µM 100% | [3]; at 33.0 µM 100% | [3]; at 100.0 µM 98% | [4]; [18] 99% | [4]; at 50.0 µM 99.3% | [5]; at 11.0 µM 99% | [5]; at 33.0 µM 99% | [5]; at 100.0 µM 98%
